ELG1 repair inh = inhibitors of ELG1-dependent DNA repair in HEK293T cells; HEK293T ELG1-luciferase reporter, luminescence, 16 h; DNA damage induced by 5-fluorouridine; Potency, µM (titrated, usually from 46.1 µM), usual class: inhibitors; actives 2.3% (n = 330,000); AID 504467; also: nearly all actives have a fitted effect of over 55% in size
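Luminescence from the luciferase reporter, measured 30 min after ONE-Glo reagent at room temperature, was the read-out. Beforehand, 2,000 cells per well were exposed for 16 hr at 37 °C to 5-fluorouridine together with compound or vehicle.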
RORgamma inh = ROR gamma (mouse) transcription inhibition | P51450 | Drosophila S2 Gal4-RORgamma UAS-luciferase reporter, 20 h | Potency, µM (titrated, usually from 53.6 µM), usual class: inhibitors | actives 5.4% (n = 310,000); also: nearly all actives have a fitted effect of over 60% in size
Target sequence (P51450 whole entry, looked up, the tested form may be a part): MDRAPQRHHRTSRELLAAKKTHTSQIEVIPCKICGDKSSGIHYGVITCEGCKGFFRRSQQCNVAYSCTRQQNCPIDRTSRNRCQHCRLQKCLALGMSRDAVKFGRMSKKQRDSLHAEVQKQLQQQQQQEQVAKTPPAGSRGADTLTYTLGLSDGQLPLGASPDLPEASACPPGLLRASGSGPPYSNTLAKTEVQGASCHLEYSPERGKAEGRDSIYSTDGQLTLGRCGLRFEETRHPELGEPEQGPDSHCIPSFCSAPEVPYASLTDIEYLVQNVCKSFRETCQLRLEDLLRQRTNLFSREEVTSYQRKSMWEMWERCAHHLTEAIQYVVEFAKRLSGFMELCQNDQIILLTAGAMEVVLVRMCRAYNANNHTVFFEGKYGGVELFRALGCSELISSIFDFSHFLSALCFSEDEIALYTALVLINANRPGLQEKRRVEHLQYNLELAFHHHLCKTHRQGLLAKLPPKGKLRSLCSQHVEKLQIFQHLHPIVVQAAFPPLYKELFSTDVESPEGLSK
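Using a luciferase readout, inhibitors were identified by reduced reporter activity in Drosophila cells coexpressing a copper-inducible Gal4–ROR gamma fusion and UAS-driven Photinus luciferase, incubated 20 hr after 700 uM copper sulfate.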
Gal4-VP16 FLuc = inhibits Gal4-VP16 luciferase reporter, ROR gamma counter-screen | Potency, µM (doses to about 53.6 µM), hits mostly inhibitors | actives 3.5% (n = 310,000) | AID 2546 | Drosophila S2 Gal4-VP16 UAS-luciferase, luminescence, 20 h;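 also: Gal4-VP16 expression switched on by copper sulfate through the metallothionein promoter; nearly all actives have a fitted effect of over 50% in size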
TDP1 cell noCPT = qHTS for Inhibitors of human tyrosyl-DNA phosphodiesterase 1 (TDP1): qHTS in cells in absence of CPT; DT40 Tdp1-/- hTDP1 cells, no CPT, ATP luminescence, 48 h; actives 15% (n = 420,000); Potency, µM (titrated, usually from 46.2 µM), usual class: inhibitors; also: nearly all actives have a fitted effect of over 55% in size
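Cells were dispensed at 400 per well, compounds added by pin tool, plates incubated ≥48 hr at 37 °C, then CellTiter-Glo added for 30 min at room temperature before luminescence reading. Line: DT40 Tdp1-/- complemented with hTDP1; camptothecin omitted.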
DT40 TDP1 CPT = growth inhibition of DT40 Tdp1-/-;hTDP1 cells with camptothecin (screen for TDP1 inhibitors). chicken DT40 Tdp1-/-;hTDP1 cells + 20 nM CPT, ATP luminescence, 48 h. Potency, µM (series often up to 46.2 µM), actives largely listed as inhibitors. actives 12% (n = 420,000); also: nearly all actives have a fitted effect of over 55% in size
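Cell growth measured by CellTiter-Glo luminescence after a minimum 48 h, 37 C compound exposure with 20 nM CPT in Tdp1-knockout DT40 cells stably expressing hTDP1, seeded 400/well; qHTS titration format.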
12-LOX inh = blocks human arachidonate 12S-lipoxygenase; P18054; purified 12hLO, xylenol orange hydroperoxide absorbance; Potency, µM (titrated, usually from 108 µM), most hits filed as inhibitors; actives 1.1% (n = 580,000); AID 1671190
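Hydroperoxide product was detected by ferrous iron/xylenol orange as the 573 to 405 nm absorbance ratio. Arachidonic acid at 40 uM (final) was turned over for 30 min at room temperature by 150 nM human 12hLO, pH 7.0 Hepes buffer, after 15 min compound preincubation.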
Of the large screens only hits and unclear results are named; the others gave an inactive call. Only some compounds are listed: those with a hit (about 15% of all), similar ones and a draw of the others. Calls follow the shape of the dose curve; as a rule, active = well fitted curve in the direction sought with a large enough effect; inconclusive = small, poorly fitted or top-dose-only effect, or another doubt; inactive = no such curve, though single readings can be large; an effect the other way counts as inactive or inconclusive.

Fc1ccc(C(NCCc2ccc(Cl)cc2)c2nnc(-c3ccccc3)o2)c(Cl)c1 (configuration not stated)	TDP1 cell noCPT inconclusive, DT40 TDP1 CPT inconclusive (no result: ELG1 repair inh, RORgamma inh, Gal4-VP16 FLuc)
O=C1CCCN1c1ccc(S(=O)(=O)NCCc2ccc(Cl)cc2)cc1	TDP1 cell noCPT inconclusive, DT40 TDP1 CPT inconclusive
Cc1ccc(-c2nc3ccc(C)cc3nc2-c2ccc(C)cc2)cc1	none (no result: ELG1 repair inh, RORgamma inh, Gal4-VP16 FLuc, TDP1 cell noCPT, DT40 TDP1 CPT)
CCOC(=O)N1CCC(NC(=O)C2CCN(c3nc(-c4ccc(OC)cc4)no3)CC2)CC1	TDP1 cell noCPT 4.1µM, DT40 TDP1 CPT inconclusive
COc1ccc([N+](=O)[O-])cc1N(CC(O)CN(C)C)S(=O)(=O)c1ccc(C)cc1 (configuration not stated)	none
COc1ccccc1Cc1c(C(C)(C)C)nc2cc(C)c(Br)c(C)n12	TDP1 cell noCPT 16µM, DT40 TDP1 CPT 26µM, 12-LOX inh inconclusive (no result: ELG1 repair inh, RORgamma inh, Gal4-VP16 FLuc)
CCn1nnc(NC(=O)c2cccc(-c3cc4ccccc4oc3=O)c2)n1	ELG1 repair inh inconclusive, TDP1 cell noCPT inconclusive, 12-LOX inh inconclusive
Cc1nn(-c2ncnc3nc[nH]c23)c2c1C(c1c(F)cccc1F)CC(=O)N2 (configuration not stated)	none (no result: ELG1 repair inh, RORgamma inh, Gal4-VP16 FLuc, TDP1 cell noCPT, DT40 TDP1 CPT)
Cc1nc2ccc(C(=O)N3CCOC(C)C3)cc2nc1C (configuration not stated)	none (no result: ELG1 repair inh, RORgamma inh, Gal4-VP16 FLuc, TDP1 cell noCPT, DT40 TDP1 CPT)
O=C(NCc1ccc2c(c1)OCO2)c1nc(S(=O)(=O)Cc2ccccc2)ncc1Cl	RORgamma inh inconclusive, Gal4-VP16 FLuc inconclusive, TDP1 cell noCPT 4.11µM, DT40 TDP1 CPT 2.59µM
O=C(Nc1nc2ccccc2[nH]1)c1ccccc1F	ELG1 repair inh inconclusive, RORgamma inh 0.708µM, Gal4-VP16 FLuc 1.78µM, TDP1 cell noCPT 11.6µM, DT40 TDP1 CPT inconclusive
COCCNc1nc(Nc2ccc(C#N)cc2)c2sccc2n1	TDP1 cell noCPT 16.4µM, DT40 TDP1 CPT 20.6µM (no result: ELG1 repair inh, RORgamma inh, Gal4-VP16 FLuc)
CCCCn1nc(NC(=O)c2cccs2)c2cc3cc(OC)ccc3nc21	ELG1 repair inh inconclusive, RORgamma inh inconclusive, TDP1 cell noCPT 23µM, DT40 TDP1 CPT 18µM
Cc1oc(C(C)C)cc1C(=O)N1CC[C@](C)(O)[C@@H](O)C1	none (no result: ELG1 repair inh, RORgamma inh, Gal4-VP16 FLuc, TDP1 cell noCPT, DT40 TDP1 CPT)
Clc1ccc(C=NNc2ccccn2)c(Cl)c1	none (no result: ELG1 repair inh, RORgamma inh, Gal4-VP16 FLuc)
CCCn1nc(NC(=O)c2cccs2)c2cc3cc(C)ccc3nc21	ELG1 repair inh inconclusive, TDP1 cell noCPT 16µM, DT40 TDP1 CPT inconclusive, 12-LOX inh inconclusive
CNC(=S)N(CCc1c(C)[nH]c2ccccc12)Cc1cc(OC)c(OC)c(OC)c1	ELG1 repair inh inconclusive, RORgamma inh inconclusive, Gal4-VP16 FLuc inconclusive, TDP1 cell noCPT 21µM, DT40 TDP1 CPT inconclusive
COc1ccc(-c2cc(C#N)nc(Cl)n2)cc1	TDP1 cell noCPT 4.61µM, DT40 TDP1 CPT 4.11µM, 12-LOX inh 4.47µM
COc1ccc(CCNC(=O)CC2Sc3ccccc3NC2=O)cc1 (configuration not stated)	none (no result: ELG1 repair inh, RORgamma inh, Gal4-VP16 FLuc, TDP1 cell noCPT, DT40 TDP1 CPT)
CN(C)[C@@H]1CN(Cc2ccsc2)CC[C@@H]1CNC(=O)C1CC1	none (no result: ELG1 repair inh, RORgamma inh, Gal4-VP16 FLuc, TDP1 cell noCPT, DT40 TDP1 CPT)
Cc1ccccc1-c1nnn(Cc2cc(=O)oc3c(C)c(C)ccc23)n1	none (no result: ELG1 repair inh, RORgamma inh, Gal4-VP16 FLuc, TDP1 cell noCPT, DT40 TDP1 CPT)
O=[N+]([O-])c1cc(F)c(N2CCCCC2)cc1N1CCOCC1	DT40 TDP1 CPT inconclusive
O=C(NCCc1ccccc1)c1ccc2c(c1)OCCO2	ELG1 repair inh inconclusive, RORgamma inh 1.41µM, Gal4-VP16 FLuc 1.26µM
CCOC(=O)c1cc(-c2ccc(N3CCOCC3)cc2)nn1-c1ccccc1	ELG1 repair inh inconclusive, TDP1 cell noCPT 12µM, DT40 TDP1 CPT 21µM
COC(=O)C1=C(CN2CCN(C)CC2)NC(=O)NC1c1cc(C)ccc1C (configuration not stated)	12-LOX inh inconclusive

Bioassay records (PubChem BioAssay)
